# Screen size: about 370,000 compounds; about 4,700 (1.3%) were called active.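 Rule for the calls: active = inhibition above the plate cutoff, the mean of all test compounds on that plate plus 3 SD (cut at about 35% in these data); inactive = the rest.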 The sample as a whole holds a higher share of actives than the screen did.
# Assay: binders of r(CAG) RNA repeats, primary screen, biochemical, fluorescence (AID 651821);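 note: 0% = DMSO alone and 100% = 100 µM mitoxantrone as full dye displacement; higher means more dye released from RNA so lower well fluorescence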
# Details: r(CAG) RNA repeat, TO-PRO-1 dye displacement fluorescence; at 3 µM; active compounds read high
row,SMILES,inhibition
1,COC(=O)C1=C(C)N(Cc2ccc(C(F)(F)F)cc2)C(=NCc2ccc(C(F)(F)F)cc2)NC1c1cccc(Cl)c1 (centres undefined),2.08% (inactive)
2,CC1(C(=O)NS(=O)(=O)c2ccc(C#N)cc2)CCN1C(=O)c1ccc(C2CCCCC2)cc1 (centres undefined),46.9% (active)
3,O=C(NC(=S)N1CCc2ccccc21)c1ccco1,0.88% (inactive)
4,COC(=O)CSc1ncnc2c1cnn2-c1ccc(C)cc1C,-5.94% (inactive)
5,COC(=O)[C@@]12CCCCC=C1N(CCc1ccc(Cl)cc1)C(=O)[C@H]2CC(=O)NCc1ccc(OC)c(OC)c1,8.28% (inactive)
6,COC(=O)C(C(=O)OC)c1ccccc1NS(=O)(=O)c1cccc2ccccc12,6.69% (inactive)
7,O=C(Nc1cc(S(=O)(=O)Nc2ccc(Cl)cc2)ccc1O)c1ccc(F)cc1F,22.4% (inactive)
8,Cc1cc(/C=N/Nc2ccc([N+](=O)[O-])cn2)c(C)n1-c1cccc(C(=O)O)c1,47.8% (active)
9,COc1cc(NC(=O)C2=CC(c3ccco3)=NS(=O)(=O)N2C)cc(OC)c1OC,1.85% (inactive)
10,COc1ccc(S(=O)(=O)N(CC(=O)N/N=C/c2ccc(C(=O)O)cc2)Cc2ccccc2)cc1OC,25.2% (inactive)
11,CCOC(=O)C1=CC[C@@H](c2ccccc2)N(S(=O)(=O)c2ccc(C)cc2)[C@H]1c1cccc(OC)c1,7.08% (inactive)
12,Cc1ccc(F)c(S(=O)(=O)NC(=O)C2(C)CCN2C(=O)CCc2cccs2)c1 (centres undefined),3.47% (inactive)
13,COc1cccc(NC(=O)c2ccccc2N(Cc2ccccc2)S(C)(=O)=O)c1,4.73% (inactive)
14,O=S(=O)(Nc1ncnc2sccc12)c1cccc(F)c1,5.08% (inactive)
15,CCCc1cc(=O)[nH]c(SCC(=O)Nc2sc3c(c2C#N)CCCC3)n1,40.9% (active)
16,Brc1ccc2nc(-c3ccccc3)c(Cc3ccccc3)n2c1,13.1% (inactive)
17,Cc1noc(C)c1S(=O)(=O)Nc1ccc(C(=O)O)cc1,-0.8% (inactive)
18,CN[C@H]1C[C@H]2c3cc(N4CCOCC4)ccc3CCN2C[C@H]1[C@H](C)O,0.53% (inactive)
19,CSc1ccc(CN(C)CC(=O)NCc2ccc(F)cc2)cc1,-7.36% (inactive)
20,CC(Oc1ccc2ccccc2c1)C(=O)NNC(=S)NC(=O)c1ccco1 (centres undefined),48.2% (active)
21,O=C(Nc1c(Cl)c(C2CC2)nn1-c1ccccc1)C(Cl)(Cl)Cl,2.42% (inactive)

row,SMILES,inhibition
1,COCc1cc(N2CCN(C(=O)OC(C)(C)C)C[C@@H]2C)ccc1N1CCN(Cc2ccccc2)[C@H](C)C1,3.76% (inactive)
2,CN(CCO)c1cccc2c1S(=O)(=O)N(Cc1cn(Cc3ccc(C(F)(F)F)cc3)nn1)Cc1ccccc1O2,-1.07% (inactive)
3,CCC(C(=O)Nc1c(C)cccc1C)n1c(-c2cc(C)cs2)nc2ccccc21 (centres undefined),2.46% (inactive)
4,CCC(Oc1ccccc1C)C(=O)Nc1ccc(S(=O)(=O)Nc2cc(C)on2)cc1 (centres undefined),20.8% (inactive)
5,COC(=O)C(C)Oc1ccc2c(-c3cccc([N+](=O)[O-])c3)cc(=O)oc2c1 (centres undefined),1.44% (inactive)
6,COC(=O)C1CN(Cc2cn(Cc3ccc(F)cc3)nn2)CCS(=O)(=O)N1Cc1ccc(Cl)cc1 (centres undefined),-1.1% (inactive)
7,Cc1cc(F)ccc1S(=O)(=O)Nc1ncnc2scc(-c3ccc(F)cc3)c12,40.3% (active)
8,NC(c1csc(NC(=O)Nc2ccccc2Oc2ccccc2)n1)c1ccccc1Cl (centres undefined),14% (inactive)
9,C/C=C/c1ccc(OCC(=O)NNC(=O)CN(C)S(=O)(=O)c2ccc(C)cc2)c(OC)c1,1.87% (inactive)
10,Cc1ccc(S(=O)(=O)N2[C@@H](c3ccc(Br)cc3)C(C(=O)O)=C[C@H]2CC2CCCC2)cc1,82.8% (active)
11,CN(C)c1ccc(NC(=O)NC2CCCCN(Cc3ccc(Cl)cc3)C2=O)cc1 (centres undefined),5.29% (inactive)
12,CC(=O)C1=C(C)N(Cc2ccccc2)C(=S)NC1c1cccc(Br)c1 (centres undefined),3.69% (inactive)
13,O=C(NCc1ccccc1)[C@H]1CCCN1C(=O)[C@H]1CCCN1C(=O)c1cc(F)cc(F)c1,-2.08% (inactive)
14,CC(C)(C)CC(=O)Nc1nc(C(N)Cc2ccc(C(F)(F)F)cc2)cs1 (centres undefined),1.66% (inactive)
15,Cc1ccc2nc(N3C(=O)C(O)=C(C(=O)c4ccco4)C3c3cccc(O)c3)sc2c1 (centres undefined),72.6% (active)
16,O=C(/C=C/c1cc2c(cc1Br)OCO2)NCc1ccc(Cl)cc1,0.75% (inactive)
17,COC(=O)c1sccc1NC(=O)CSc1ccccc1NS(=O)(=O)c1cc(Cl)ccc1Cl,59.2% (active)
18,COC(=O)C1CN(CCc2ccccc2)CCS(=O)(=O)N1Cc1cccc(Cl)c1 (centres undefined),1.15% (inactive)
19,CC(=O)Nc1ccc(S(=O)(=O)N(CCc2ccccc2)CC(=O)N/N=C/c2ccc(C(=O)O)cc2)cc1,40.4% (active)
20,COc1cccc(CN(C)CC(=O)Nc2sc3c(c2C#N)CCC3)c1,-1.59% (inactive)
21,CCOc1cc(C(=O)Nc2ccc(S(=O)(=O)Nc3cnc4ccccc4n3)cc2)cc(OCC)c1OCC,66.1% (active)

row,SMILES,inhibition
1,CNS(=O)(=O)c1ccc(NC(=O)C2CC(=O)N(c3ccc(Cl)cc3)C2)cc1 (centres undefined),6.47% (inactive)
2,CC(CC(=O)N1CCN(c2ccccc2)CC1)S(=O)(=O)c1ccc2c(c1)NC(=O)CS2 (centres undefined),-1.08% (inactive)
3,CC(C)(C)OC(=O)NCc1cc(F)ccc1/C=C/S(=O)(=O)NCCc1ccccc1,-0.33% (inactive)
4,COC(=O)[C@]12C[C@H](CC(=O)NCc3ccccc3)C(=O)N(CCC3=CCCCC3)C1=C[C@H](C(C)(C)C)O[C@@H]2C,1.7% (inactive)
5,O=C(CSc1nnc(-c2cccs2)n1Cc1ccco1)c1ccc2c(c1)OCO2,2.71% (inactive)
6,COc1ccc(NS(=O)(=O)c2cc(NC(=O)COc3ccccc3F)ccc2OC)cc1,4.34% (inactive)
7,Nc1nc2c(ncn2[C@@H]2O[C@H](C(=O)N[C@@H](Cc3ccccc3)C(=O)NCc3ccccc3)[C@@H](O)[C@H]2O)c(=O)[nH]1,3.57% (inactive)
8,CCC1CCCCN1C(=S)NC(=O)c1ccco1 (centres undefined),0.91% (inactive)
9,COC(=O)C1[C@H]2SC(C)(C)C(C(=O)OC)N2C(=O)N1Cc1nc2ccccc2s1 (some centres undefined),-2.88% (inactive)
10,COCC(C)NC(=O)COc1nncc2ccccc12 (centres undefined),-0.71% (inactive)
11,CCOC(=O)C1(Cc2ccccc2)CCN(Cc2cn(C(C)=O)c3ccccc23)CC1,-1.49% (inactive)
12,CC(CCN1CCC(C(O)(c2ccccc2)c2ccccc2)CC1)Oc1ccc([N+](=O)[O-])cc1Cl (centres undefined),2.17% (inactive)
13,CCOC(=O)Cc1csc(SCC(=O)NC(C)C23CC4CC(CC(C4)C2)C3)n1 (centres undefined),-11.4% (inactive)
14,Cc1ccccc1S(=O)(=O)NC(=O)C1(C)CCN1C(=O)Cc1ccc(Cl)cc1Cl (centres undefined),32.5% (inactive)
15,COC(=O)c1cccc(Cn2ccc3ccc(-c4ccc5ccn(C(=O)C6CCCCC6)c5c4)cc32)c1,12.2% (inactive)
16,CCOC(=O)c1csc(NC(=O)C2CCCN(S(=O)(=O)c3ccc(Cl)s3)C2)n1 (centres undefined),3.09% (inactive)
17,O=C(c1cn(-c2ccccc2)nc1-c1cccnc1)N1CCN(S(=O)(=O)c2ccccc2F)CC1,3.83% (inactive)
18,Clc1ccc(-n2c(COc3ccccc3)nnc2SCc2nc3ccccc3[nH]2)cc1,2.7% (inactive)
19,CC1CCCN(c2cccc3c2S(=O)(=O)N(Cc2ccc(F)cc2)[C@@H](C)[C@H](c2ccccc2)O3)C1 (some centres undefined),1.44% (inactive)
20,COC(=O)c1c(NC(=O)CN2C(=O)NC(CCc3ccccc3)C2=O)sc2c1CCCCC2 (centres undefined),10% (inactive)
21,CCn1c(SCC(=O)Nc2ccc(S(=O)(=O)Nc3onc(C)c3C)cc2)nnc1-c1ccccc1,35.5% (active)

row,SMILES,inhibition
1,Cc1c(CCC(=O)N[C@@H](CC(C)C)C(=O)O)c(=O)oc2c(C)c3oc4c(c3cc12)CCCC4,38.4% (active)
2,COC(=O)C1=C(C(=O)OC)C2C=C(C(C)C)C1C(=O)C2(C)O (centres undefined),2.51% (inactive)
3,CC(C)CNc1cccc2c1S(=O)(=O)N(Cc1cn(Cc3ccc(Cl)cc3)nn1)Cc1ccccc1O2,5.62% (inactive)
4,COc1ccc(S(=O)(=O)NCC(c2ccc(C)cc2)N2CCN(C)CC2)cc1OC (centres undefined),-10.5% (inactive)
5,CCCCc1ccc(S(=O)(=O)NC(=O)C2(C)CCN2C(=O)c2ccccc2)cc1 (centres undefined),32.5% (inactive)
6,O=C(CCl)NC1CCCCN(Cc2cccc(C(F)(F)F)c2)C1=O (centres undefined),1.48% (inactive)
7,Cc1ccc(NC(=O)c2cc(C)nn2-c2ccccc2)c(C)c1,2.01% (inactive)
8,COc1ccc(-c2cc(=O)oc3cc(OCC(=O)N(C)C4CCS(=O)(=O)C4)ccc23)cc1 (centres undefined),-1.96% (inactive)
9,Nc1nc(CSc2nnnn2-c2ccccc2)nc(Nc2ccccc2)n1,7.48% (inactive)
10,Cc1ccc2c(CN3CCN(S(=O)(=O)c4ccccc4C(F)(F)F)CC3)cc(=O)oc2c1,10% (inactive)
11,COc1cccc(CNC(=O)C2CCCN(c3nc4ccccc4o3)C2)c1OC (centres undefined),4.36% (inactive)
12,COc1ccc(NS(=O)(=O)c2cc(C(=O)Nc3ccccc3C(=O)O)ccc2C)cc1,74.6% (active)
13,O=C(c1cc(-c2ccc(Cl)s2)nc2ccccc12)N1CCOCC1,3.5% (inactive)
14,COC(=O)C1=C(C)N(Cc2ccccc2C(F)(F)F)C(=NCC2CC2)NC1c1cccc(Cl)c1 (centres undefined),2.17% (inactive)
15,CC(C)c1ccc(Nc2nnc(SCC(=O)c3nnc(-c4ccccc4)o3)s2)cc1,50.7% (active)
16,Cc1ccc([C@@H]2CC(=O)[C@@H]3CN(S(=O)(=O)c4ccc(C)cc4)[C@H](c4ccccc4F)C[C@@H]3N2S(=O)(=O)c2ccc(Cl)cc2)cc1,9.69% (inactive)
17,NS(=O)(=O)c1ccc(CNC(=S)NC(=O)c2ccco2)cc1,0.4% (inactive)
18,O=C1/C(=C/c2ccc(F)cc2)SC(=S)N1NS(=O)(=O)c1ccccc1,55.7% (active)
19,Cc1ccc(NC(=O)Nc2nnc(-c3ccncc3)s2)cc1,56.5% (active)
20,Cc1ccc(CSCC(=O)N(C)CC(=O)Nc2cccc(F)c2)cc1,-1.65% (inactive)
21,O=C(OC12CCCN(C1)/C(=C/c1ccccc1)C2)c1ccco1 (centres undefined),3.14% (inactive)

# Reference: PubChem BioAssay AID651821 (The Scripps Research Institute Molecular Screening Center, 2012)
